B1: design_487_778f5c6d-c470-43b8-8f82-464af6177e08_420_dldesign_0_cycle1_af2pred (protein)
chain: AEEKIKEANRLFQEGARKMVQGLQLAAQGKKEEAEKELTEAIELFTKASKLAKEAGDERLAESAEKAAKEAKAQLAAVKAA
B2: design_487_778f5c6d-c470-43b8-8f82-464af6177e08_1035_dldesign_0_cycle1_af2pred (protein)
chain: VEEIVERVNAALARATRAALAGGPEAAARTAELMRRAAEAVRLAREDPEAGKKIADEVEAEVDALLAAVA
B3: design_486_d4f32670-1303-4d79-8413-1b14cb3eff50_2076_dldesign_0_cycle1_af2pred (protein)
chain: AALVGEAMVLLAEVAAAGPPEVRAKASAAIAALAAGDLETALKLAKEAAELLKKAGKEYEPAAKKAEEAAKLLKEAAAAAA
B4: design_486_d4f32670-1303-4d79-8413-1b14cb3eff50_1678_dldesign_0_cycle1_af2pred (protein)
chain: AAMEEKEQRIINAAKANLELAKIALEGAPHNPELALKVLEALARRAKELAEEAKKLGLEEAEKAAKEAAEEIKKYAKEAQALL
B5: design_486_d4f32670-1303-4d79-8413-1b14cb3eff50_2148_dldesign_0_cycle1_af2pred (protein)
chain: GSAAYEFAKEAIERALKAAEELKKLDPEEGKKLIEKVEKLKKELEANKDNAQKAARIAIEALQIEQEAQQKIAALKAA
B6: design_487_778f5c6d-c470-43b8-8f82-464af6177e08_1117_dldesign_0_cycle1_af2pred (protein)
chain: MNVEEAKAQIEALMNRARGYFMRGAALAGTPEGAALNAKGAALLAEAEALAKEAGPEAQKVFAELKAKMDAAVNAVAN
B7: design_486_d4f32670-1303-4d79-8413-1b14cb3eff50_2004_dldesign_0_cycle1_af2pred (protein)
chain: KKAEILAAGNALVVELLAEAEKAAKAAKAAGDPEAANQALVEAAKGAAKIHALMVKGAPVEELKKEAEAAKKKIKALAE
B8: design_487_778f5c6d-c470-43b8-8f82-464af6177e08_749_dldesign_0_cycle1_af2pred (protein)
chain: GAEEALLAEARALLARAQGLLIEAAKQLKTDPAAAIKLAEEAKKLAEKAKELAKKLGRRGPGLQAMADAVIDSAKALKAQAEAAL
B9: design_487_778f5c6d-c470-43b8-8f82-464af6177e08_100_dldesign_0_cycle1_af2pred (protein)
chain: MDKEQVYETAAKMLEEGAELVKAGEETKPAGLAKAKAAALLVLGVDPEVGEKVLKLVEEAEKADQEKAAKLIEEAAKLVKE
B10: design_487_778f5c6d-c470-43b8-8f82-464af6177e08_978_dldesign_0_cycle1_af2pred (protein)
chain: KSPTEQVAEYAAKVRAKAPKGEEIARLLFSYNAAYQADPAKGKEKEKELKALAKENPEAKEYVEAAVAAVKA
B11: design_487_778f5c6d-c470-43b8-8f82-464af6177e08_452_dldesign_0_cycle1_af2pred (protein)
chain: EEERIQRIAEQVEELIKTAEEALATGTAAGKQAAKQLALAAATVLSSVDPELGAKVKEVAKTGTAEEAIKAAKEALEEIKKK
B12: design_486_d4f32670-1303-4d79-8413-1b14cb3eff50_1679_dldesign_0_cycle1_af2pred (protein)
chain: AAAAKAKVQAAAAKALAEAKKTAAEAKTLTPEEATALLQATAADAIRQAAEYGKLDPEVAGSALVEVVKLLAEARRAVAA
B13: design_487_778f5c6d-c470-43b8-8f82-464af6177e08_256_dldesign_0_cycle1_af2pred (protein)
chain: GEALEKAKEYEKEANEAAAKGKATTPAEGALYFLKAAALYAKAAEEYKKAGDEKNAKEAEAKAKEATANMIALSKQAIAA
B14: design_487_778f5c6d-c470-43b8-8f82-464af6177e08_1347_dldesign_0_cycle1_af2pred (protein)
chain: AAEAETQAALAQLQATMHELMRIAAQALALGDAELAQEALEAVVKGQEGLADPSIVKATAEEVSAARERLRARVEALRAA
B15: design_487_778f5c6d-c470-43b8-8f82-464af6177e08_620_dldesign_0_cycle1_af2pred (protein)
chain: GAKSKALQKLFQQANELHKLAIAAKKPEAKKIYNEAAGTALDFAEKAQAGGDEEAEKLAKEAEKIAKEAKEKALAIE
B16: design_486_d4f32670-1303-4d79-8413-1b14cb3eff50_2359_dldesign_0_cycle1_af2pred (protein)
chain: DAAKEFAENYEKAAEYVSQIYAKDPAAGEEMQKVLTAKTAEASKLAIAGDLAGAAKVMKEALEIAKKKLEEL
B17: design_487_778f5c6d-c470-43b8-8f82-464af6177e08_1130_dldesign_0_cycle1_af2pred (protein)
chain: MTTEETARQQRENVEQVGRVAGLPEQAAELARAMEERAIREGLSNEEIIAEASRLSAQINRQALAAAQAA
B18: design_487_778f5c6d-c470-43b8-8f82-464af6177e08_816_dldesign_0_cycle1_af2pred (protein)
chain: GSMEELAKLRAEAEEKLAAAQAVVERPAETVTLEELNAALAQAVEAARLFQEVGDRELLAEAFRVAATLAARAVEVAA
B19: design_487_778f5c6d-c470-43b8-8f82-464af6177e08_1105_dldesign_0_cycle1_af2pred (protein)
chain: AAQLALARATLIAAADSLERLAAQAGPAYAPVAAEAAALRAAAEAGTLTADEANAALGRLLDQMEAISAEIR
B20: design_487_778f5c6d-c470-43b8-8f82-464af6177e08_718_dldesign_0_cycle1_af2pred (protein)
chain: MKKEEAIRALAAAAARAAKLAVDPRTAAVANKALEVVVSAMEEVEASEDEEEAVEIAEKALAEADKLLAEAAKAA
B21: design_487_778f5c6d-c470-43b8-8f82-464af6177e08_310_dldesign_0_cycle1_af2pred (protein)
chain: AAVLSPEQAGGTFRALATSIRLAAEAGDLDSAEALAAAGLQLAENQPAVAPLVNKAKEEAAKLTPKEAALKLADAFEQAGDALLA
B22: design_487_778f5c6d-c470-43b8-8f82-464af6177e08_560_dldesign_0_cycle1_af2pred (protein)
chain: GAAKLAQGALNMAKAQLAYLEKALAAGAADPANAAAYKAKAKEALEQLKTFATAATLVDPAAAPEGDAILKEAEAKYKALSAAIAAA
B23: design_487_778f5c6d-c470-43b8-8f82-464af6177e08_89_dldesign_0_cycle1_af2pred (protein)
chain: SEAEKEAEKAEKLVEELRANPKVPLEKAKELAKAIQELAKLDPEKGAEMASKAVAVILEKGKEIPGETINAILTGVSKAHAIINA
B24: design_487_778f5c6d-c470-43b8-8f82-464af6177e08_1277_dldesign_0_cycle1_af2pred (protein)
chain: EKEEAKKKAEELLKEIKKLAKEAAASDAETANKYLAKAVETAKELYELAKKIGEEGKELAKEANAALAAAAKAAMDKVQ
B25: design_486_d4f32670-1303-4d79-8413-1b14cb3eff50_1967_dldesign_0_cycle1_af2pred (protein)
chain: DAEVEKLQAQIRTAGLILMASSSPEKAEEALKRTKEAVELAKKNPEEGLKLAEEIAEEAKKVGTPEQAAVIDSVFK
B26: design_487_778f5c6d-c470-43b8-8f82-464af6177e08_1075_dldesign_0_cycle1_af2pred (protein)
chain: AAAEEAKKLVKEAKALLKAAEATGNLALAQAALEKALEAIALGAEVNKERPLPVAVEAVRLAGRAYALVRQLTA
B27: design_487_778f5c6d-c470-43b8-8f82-464af6177e08_501_dldesign_0_cycle1_af2pred (protein)
chain: MDRAVEIAVASLKHAVKQAIAAAEKIDPELAKKVEEEGKKKIEEAAASDSATAVEIAIEALKKLSELSKKARA
B28: design_486_d4f32670-1303-4d79-8413-1b14cb3eff50_1885_dldesign_0_cycle1_af2pred (protein)
chain: MEEAGEIVERAEEVYKRAKEAAEENAKRNPEKKEEIKKLYEEAVALIQKSLALASQGALEGNQELLKEAKKKLEEAEKVAKEIEKL
B29: design_487_778f5c6d-c470-43b8-8f82-464af6177e08_509_dldesign_0_cycle1_af2pred (protein)
chain: GEAFSKEALEKGKEAAKKAEESTDPEAKTLYIKAASNYYGAAALALSPESAPLAKERAAKGDEYRAKADAL
B30: design_487_778f5c6d-c470-43b8-8f82-464af6177e08_1099_dldesign_0_cycle1_af2pred (protein)
chain: AAEEVAKKFAKAVLRIALKQIDENAADPELVKKIADNAVKLLNSLSDGAAVAKAEAEKIKAHAEATIAKAKAAKA
B31: design_487_778f5c6d-c470-43b8-8f82-464af6177e08_901_dldesign_0_cycle1_af2pred (protein)
chain: DELEKKIKEELEKAKEYLKKGKELFEAGKYKEAAAEFEKAIEYASKAMELAAEAGPKYNKYGVEASKVANEAYKLRQQALAK
B32: design_486_d4f32670-1303-4d79-8413-1b14cb3eff50_1718_dldesign_0_cycle1_af2pred (protein)
chain: MSAGEIALANTRAVAKQLIAAGKELGTEEEARKKAEEAIAKVEELAKKGPAGAAEAMKITVEMMKELDKVSKAVEEAE
B33: design_487_778f5c6d-c470-43b8-8f82-464af6177e08_421_dldesign_0_cycle1_af2pred (protein)
chain: SDAKLAVEAARSAAIAAIELAKQGAWQGAELARQNMKKAAEKALKLGAADPSVKEEVEKEVNAIVKETDAALAAEKAAR
B34: design_486_d4f32670-1303-4d79-8413-1b14cb3eff50_2179_dldesign_0_cycle1_af2pred (protein)
chain: AQEANDLLAETLETLREGQAAAKELGDEEARLKLVELANKSMTLASQAVAAGGDQELLDKAKEYHAELKKLAKEVKEKA
B35: design_487_778f5c6d-c470-43b8-8f82-464af6177e08_1159_dldesign_0_cycle1_af2pred (protein)
chain: DTAAALAAAAAAAAALAKADPALAPAALAITQANLAAILDLAEETKAANPEVPAAVGETFNTAITTASTAYATALKLAQ
B36: design_487_778f5c6d-c470-43b8-8f82-464af6177e08_920_dldesign_0_cycle1_af2pred (protein)
chain: ESVREAARKVKELAEALAAQAKAAGDEEAAKLAEEAAKLAEEAEKKAEEDPEEAKRLIVEALRLLNRAFALLVAAS
B37: design_487_778f5c6d-c470-43b8-8f82-464af6177e08_613_dldesign_0_cycle1_af2pred (protein)
chain: EEAEKERARAIIEKASAKLDALAAEAEERDPALGAQARALRDSLAATAQTYIETGSPTGRAGLNSLAAFLA
B38: design_487_778f5c6d-c470-43b8-8f82-464af6177e08_1334_dldesign_0_cycle1_af2pred (protein)
chain: AGGYAVLAQNTLARARALAAQGPAALPEIEAQARILQQVAEAAAQAGDAEGAATAAANAEQARALAEEARRA
B39: design_487_778f5c6d-c470-43b8-8f82-464af6177e08_1129_dldesign_0_cycle1_af2pred (protein)
chain: AEELRERMKKSADGAIEVINDLTAYGIAHPEHAALARAALTGLGTNMIAAAAANPVSKELAEKLAAALTAATAAIDAA

Values without a mark were called inactive. No rule for the calls is given here.

The target of the assay is CD276, Q5ZPR3.
Sequence of CD276, Q5ZPR3 (Q5ZPR3 whole entry): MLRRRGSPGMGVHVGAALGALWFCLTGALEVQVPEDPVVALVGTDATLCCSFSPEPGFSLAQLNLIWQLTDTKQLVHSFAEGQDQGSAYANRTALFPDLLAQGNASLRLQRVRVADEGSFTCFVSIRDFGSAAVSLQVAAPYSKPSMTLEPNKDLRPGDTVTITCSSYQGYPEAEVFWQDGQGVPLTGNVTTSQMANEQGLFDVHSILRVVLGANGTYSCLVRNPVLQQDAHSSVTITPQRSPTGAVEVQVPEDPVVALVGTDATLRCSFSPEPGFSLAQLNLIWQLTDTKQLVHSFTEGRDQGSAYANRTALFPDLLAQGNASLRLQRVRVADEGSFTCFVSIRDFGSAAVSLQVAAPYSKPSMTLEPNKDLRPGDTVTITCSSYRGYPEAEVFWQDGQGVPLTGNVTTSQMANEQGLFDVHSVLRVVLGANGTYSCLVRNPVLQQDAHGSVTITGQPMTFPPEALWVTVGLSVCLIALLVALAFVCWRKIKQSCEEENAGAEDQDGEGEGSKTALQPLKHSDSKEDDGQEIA
As to B1, the “binding in a display sort” value is “not found”.
Next, B2: “not found”; B3: “not found”.
Next, B4: “not found”; B5: “not found”.
The entry for B6 is “not found”; for B7 it is “not found”.
As to B8, the “binding in a display sort” value is “not found”.
Take B9: the “binding in a display sort” value is “not found”.
Next, B10: “not found”.
Next, B11: “not found”.
As for B12, the “binding in a display sort” value is “not found”.
For the molecule B13, the “binding in a display sort” value was “not found”.
Take B14: the “binding in a display sort” value is “not found”.
For the molecule B15, the “binding in a display sort” value is “not found”.
Next, B16: “not found”; B17: “not found”; B18: “not found”.
Next, B19: “not found”; B20: “not found”.
Turning to B21, the “binding in a display sort” value is “not found”.
Take B22: the “binding in a display sort” value is “not found”.
As to B23, the “binding in a display sort” value is “not found”.
For the molecule B24, the “binding in a display sort” value is “not found”.
Turning to B25, the “binding in a display sort” value is “not found”.
Consider B26, for which the “binding in a display sort” value is “not found”.
The entry for B27 is “not found”.
As to B28, the “binding in a display sort” value is “not found”.
Take B29: the “binding in a display sort” value is “not found”.
In the case of B30, the “binding in a display sort” value was “not found”.
Turning to B31, the “binding in a display sort” value is “not found”.
The entry for B32 is “not found”; for B33 it is “not found”; for B34 it is “not found”.
On to B35, for which the “binding in a display sort” value was “not found”.
Consider B36, for which the “binding in a display sort” value is “not found”.
The entry for B37 is “not found”; for B38 it is “not found”; for B39 it is “not found”.

The values are drawn from article PMC13494018.
